Measurements published in PubChem BioAssay (NCI).
Compounds without any hit were thinned out: in the full panel of roughly 79,000, 15% have a hit. Active and inactive are the calls of the source. Cut-off read from the data, not from the text of the source: active = growth inhibition above about 70%; inactive = the rest. Where a SMILES comes first, the peptide text is derived from it. Bridges are numbered along the chain shown (N, C = ends). Roman numbers before positions name the chains, in order.

Assay: NCI Yeast Anticancer Drug Screen. Data for the rad50 strain (AID 155);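 note: 0% = growth of vehicle-only cultures of the same strain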
Settings: S. cerevisiae rad50 strain growth inhibition; at 50.0 µM; active compounds read high
Procedure: Growth inhibition of yeast strains with defined genetic alterations is measured as a screen for potential anti-cancer activity. Selected strains with alterations in DNA damage repair or cell cycle control were exposed to compounds and growth inhibition was measured relative to vehicle treated controls. The strain used in this assay is rad50

| Compound | growth inhibition |
| --- | --- |
| C=C(C)C(=O)NC(Cc1cnc[nH]1)C(=O)O (stereo not given) | 8.2% (inactive) |
| Cc1nc2ccccc2[nH]1 | 3.8% (inactive) |
| CCCCOCCOCCOC(=O)C(C)O (stereo not given) | -5.6% (inactive) |
| O=S(=O)(Oc1ccc(Cl)cc1)c1ccc(Br)cc1 | 10.7% (inactive) |
| Nc1cc(NC(=O)CO)cc(C(=O)O)c1 | 14.2% (inactive) |
| O=C(O)CCc1coc2ccc(O)cc12 | -0.45% (inactive) |
| CCN(CC)C(CC(=O)c1ccccc1)C(=O)c1ccccc1 (stereo not given) | 23.9% (inactive) |
| O=C(CBr)Nc1ccccc1[N+](=O)[O-] | 8.3% (inactive) |
| O=C(O)c1ccc2ncc(-c3ccccc3)nc2c1 | 5.3% (inactive) |
| CC1=CC=CC(C)(C)C(=O)C1=O | -31.4% (inactive) |
| Cc1c(Cl)ccc2c1NC(=O)C2(O)CC(=O)c1ccc(Cl)cc1Cl (stereo not given) | 34.4% (inactive) |
| C/C=C/C(=O)OCCCCCCCCCCCC | -41.1% (inactive) |
| CNC(=O)OCc1c(COC(=O)NC)c(-c2ccc(SC)cc2)n(C)c1C | 24.9% (inactive) |
| O=C(c1ccccc1)c1ccccc1-c1nc2ccccc2c(=O)o1 | 11.8% (inactive) |
| O=C(O)C1CCCCN1/N=C/c1cccc([N+](=O)[O-])c1 (stereo not given) | 36% (inactive) |
| N#CCCOC1C(OCCC#N)C(OCCC#N)C(OCCC#N)C(OCCC#N)C1OCCC#N (stereo not given) | -14.2% (inactive) |
| CCN(CC)CCOC(=O)c1c(C)cc(C)cc1C | -6.3% (inactive) |
| CCN1C(=O)C(=O)C(CC)(CC)C1=O | -8.4% (inactive) |
| CSC(=S)Nc1nc2ccc(Cl)cc2s1 | -1.45% (inactive) |
| Cc1cn(C2CC3[O][Sn]([c]4ccccc4)([c]4ccccc4)[O]CC3O2)c(=O)[nH]c1=O (stereo not given) | 8.65% (inactive) |

| Compound | growth inhibition |
| --- | --- |
| CN(C)CC(CN(C)C)C(=O)O | -0.2% (inactive) |
| CC1(C)OC2COC(c3[nH]nc(C(N)=O)c3C(=O)N=[N+]=[N-])C2O1 (stereo not given) | -11.3% (inactive) |
| COc1cccc(/C=N\c2nc(-c3ccccc3Cl)cs2)c1O | 44% (inactive) |
| COc1ccc(S(=O)(=O)Oc2ccc(Cl)cc2)cc1 | -2.35% (inactive) |
| COc1ccccc1/C=N/Nc1ccc([N+](=O)[O-])cc1[N+](=O)[O-] | 6.45% (inactive) |
| N#Cc1ccc(/C=C/C(=O)c2ccccc2)cc1 | 13.4% (inactive) |
| Cc1cc(C)c2[nH]c(=O)c(C)c(C)c2c1Br | -0.5% (inactive) |
| Nc1ccc(S(=O)(=O)N/N=C/c2ccco2)cc1 | 27.1% (inactive) |
| O=C1C(c2ccccc2)=[N+]([O-])c2cc([N+](=O)[O-])ccc21 | -15.8% (inactive) |
| CC1=NC(C(N)=O)C(=O)N1 (stereo not given) | -35% (inactive) |
| O=C1CN(c2ccccc2)CC(=O)N2Cc3ccccc3CN12 | -4.05% (inactive) |
| O=C(O)c1nn(-c2ccccc2)c2c1CSc1ccccc1-2 | 35.5% (inactive) |
| COc1ccc(CN=CN/C(C#N)=C(\N)C#N)cc1OC | -21.2% (inactive) |
| CCOC(=O)C12CCC(=O)CC1(O)CCC1(C2)OCCCO1 (stereo not given) | 10.1% (inactive) |
| CCN(CC)Cc1cc2[nH]c3c4ccc(Cl)cc4ncc3c2cc1OC | 23.8% (inactive) |
| CCC(C)(N)C(=O)O (stereo not given) | 10% (inactive) |
| COC(=O)c1cc(C(=O)OC)c(C/C(=N/NC(N)=S)C(=O)Nc2ccc(Cl)c(Cl)c2)nc1C/C(=N/NC(N)=S)C(=O)Nc1ccc(Cl)c(Cl)c1 | 28.4% (inactive) |
| CC(=O)Nc1ccc(OC(C)=O)cc1 | 14.4% (inactive) |
| CCC(=O)OCCSCCOC(=O)CC | 5.65% (inactive) |
| CC(C)CC(NC(=O)C(N)CSSCC(N)C(=O)NC(CC(C)C)C(=O)O)C(=O)O (stereo not drawn) (I: H-Cys-Leu-OH / II: H-Cys-Leu-OH; disulfide I:1-II:1; configuration not given here) | -10.6% (inactive) |
